Out of some 47,000 compounds screened, about 330 (0.7%) were called active. Rule as the data show it: active = inhibition above about 30%; inactive = the rest. What follows is part of a selection rich in actives, with near analogues and random picks from the rest.

The target in this test is OTU domain-containing protein 3 (Homo sapiens) (UniProt Q5T2D3). The experiment in a line: blocks human OTUD3 ubiquitin-rhodamine cleavage (AID 1645858). Particulars: purified OTUD3, Ub-rhodamine fluorescence, 2 h; at 25 µM; active compounds read high.
Chain of OTU domain-containing protein 3 (Homo sapiens) (Q5T2D3 whole entry, looked up, the tested form may be a part): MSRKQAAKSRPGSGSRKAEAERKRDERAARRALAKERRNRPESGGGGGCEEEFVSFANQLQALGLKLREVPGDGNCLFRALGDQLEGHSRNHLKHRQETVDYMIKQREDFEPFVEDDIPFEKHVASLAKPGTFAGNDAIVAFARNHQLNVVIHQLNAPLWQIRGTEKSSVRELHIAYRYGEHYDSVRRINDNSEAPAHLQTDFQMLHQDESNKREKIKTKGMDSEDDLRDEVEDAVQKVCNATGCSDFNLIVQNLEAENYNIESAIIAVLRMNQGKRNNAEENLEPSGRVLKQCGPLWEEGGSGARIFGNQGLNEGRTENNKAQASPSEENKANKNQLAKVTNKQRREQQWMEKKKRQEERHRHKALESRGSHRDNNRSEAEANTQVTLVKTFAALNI
The inhibition is the drop in the measured response relative to a control, in per cent. As to `Cc1cccc(-c2c3c(=O)n(C)c(=O)n(C)c3cn2Cc2ccc(F)cc2)c1`, the inhibition is -12.7% (inactive).

Take `O=C(CCc1nnc2ccc(N3CCCC3)nn12)NCc1ccc(F)cc1`: the inhibition is 12% (inactive).

Regarding `O=C(NCCc1ccccc1)c1ccc2c(=O)nc3c(-c4ccccc4F)n[nH]n3c2c1`, the inhibition is -7.12% (inactive).

In the case of `Cc1ccccc1C(=O)N1CCC2(CC1)c1ncc(-c3cccnc3)n1CCN2C`, the inhibition is -6.54% (inactive).

In the case of `Cc1ccc(Sc2c(C)[nH]n(-c3ccccc3)c2=O)cc1`, the inhibition is 7.8% (inactive).

Consider `CCN1C[C@@]23CN(C(=O)c4cccc(Cl)c4)C[C@@H](C[C@@H]2S1(=O)=O)O3`, for which the inhibition is 11.4% (inactive).

With `O[C@H]1[C@H](O)[C@H](Oc2cccc(F)c2)CC[C@H]1NCc1ccncc1`, the inhibition was 15.2% (inactive).

On to `O=C(CSc1nnc(-c2ccncc2)n1Cc1ccccc1)Nc1cccc(Cl)c1`, for which the inhibition was -10.3% (inactive).

Take `CCN1C(=O)COc2cc(-c3noc(C(=O)N4CCN(c5ccccc5)CC4)n3)ccc21`: the inhibition is 5.26% (inactive).

Turning to `CCS(=O)(=O)N1C[C@H]2CN(Cc3ccccc3Cl)C[C@H]2C1`, the inhibition is -1.12% (inactive).

Regarding `O=C(NCc1cccnc1)C1CCN(c2cnc(N3CCCCCC3)nc2)CC1`, the inhibition is -16.6% (inactive).

For the compound `COc1cc(OC)cc(-c2nnc(NC(=O)c3ccc([N+](=O)[O-])o3)o2)c1`, the inhibition is 40.4% (active).

With `CCOc1ccccc1Oc1nnnn1-c1ccccc1`, the inhibition is 23% (inactive).

Regarding `O=C(Nc1ccccc1Cl)N1C[C@H]2C[C@H]3[C@](C1)(CN(Cc1cccnc1)S3(=O)=O)O2`, the inhibition is 2.31% (inactive).

In the case of `CN1C[C@H]2CCN(S(=O)(=O)c3ccc(OC(F)(F)F)cc3)C[C@H]21`, the inhibition was 5.38% (inactive).

As for `Clc1ccccc1-c1nc2nc3ccccc3nc2n1CC1CCCO1` (stereo unspecified), the inhibition is -16% (inactive).

Regarding `CSc1nc2c(c(Nc3ccc(C(C)=O)cc3)n1)CCC2`, the inhibition was -0.0554% (inactive).

With `Cc1cc(O)c(=O)cc2c1C[C@H]1CC(C)(C)/C=C/C[C@@]3(C)Oc4cc(=O)c(O)cc(C)c4C[C@@H]3C[C@H](O)[C@]1(C)O2`, the inhibition was 33.2% (active).

As for `Cc1nn(-c2ccc(F)cc2F)c2c1C(C(=O)c1cc3ccccc3o1)CC(=O)N2` (stereo unspecified), the inhibition was -3.81% (inactive).

As for `Cc1cc(C(=O)N2CCCCC2c2[nH]ncc2C)c2c(C)noc2n1` (stereo unspecified), the inhibition is 11.6% (inactive).

Take `CC(C)(C)C(=O)c1cn(CC(=O)N2CCc3ccccc3C2)c2ccccc12`: the inhibition was 0.535% (inactive).

For `O=c1c(NCCCc2ccccc2)nccn1-c1ccc2c(c1)OCCO2`, the inhibition is -4.73% (inactive).

Regarding `O[C@H]1[C@H](NCc2cnc3ccccc3c2)[C@@H](c2cncnc2)C[C@H]1O`, the inhibition was -7.7% (inactive).

As to `CC(=O)N1CCSc2ccc(S(=O)(=O)N(C)C(C)CCc3ccco3)cc21` (stereo unspecified), the inhibition is -8.61% (inactive).

As to `CC1(c2ncc(Cc3cccc(F)c3)o2)CCCN(C(=O)CN2CCCC2)C1` (stereo unspecified), the inhibition is -4.47% (inactive).

As for `O=S(=O)(c1cccc2cccnc12)N1CCN(C2CCCCC2)CC1`, the inhibition is -6.63% (inactive).

As to `CCN1CCN(c2ccc(-c3nc(-c4ccc(C)cc4)no3)cn2)CC1`, the inhibition is -1.12% (inactive).

As for `O=C(Cc1c(Cl)cccc1Cl)NCc1cccc(C(F)(F)F)c1`, the inhibition was 4.26% (inactive).

As to `CCn1c(CNC(=O)c2ccco2)nnc1SCC(=O)Nc1ccc(C)cc1`, the inhibition was 0.297% (inactive).

Regarding `O=C(CNC(=O)C1COc2ccccc2O1)Nc1ccccc1Br` (stereo unspecified), the inhibition is -5.2% (inactive).

For `CCn1c(CNC(=O)c2ccco2)nnc1SCC(=O)Nc1cccc(F)c1`, the inhibition was 0.153% (inactive).

For the compound `COCCN1[C@H]2CCN(Cc3ccccn3)CC[C@@H]2Oc2ccccc2S1(=O)=O`, the inhibition was 7.81% (inactive).

Consider `COCCN(C(=O)CCC(=O)Nc1ccccn1)C(C(=O)NCC1CCCO1)c1ccc(C)cc1` (stereo unspecified), for which the inhibition was 12.3% (inactive).

For `Cc1cccc(-c2nnc(-c3cccc(S(=O)(=O)N4CCCC4)c3)o2)c1`, the inhibition was 10.7% (inactive).

On to `Cc1cc(C)c2nc3c(cc2c1)CN(Cc1ccco1)C(=O)O3`, for which the inhibition was 19.2% (inactive).

Consider `Cc1ccc(S(=O)(=O)c2cn(CC(=O)NC3CCCC3)c3nc(C)ccc3c2=O)cc1`, for which the inhibition was -8.29% (inactive).

Consider `Cn1cc(C(=O)N2CCCCC2c2nc(N)ncc2-c2ccccc2)ccc1=O` (stereo unspecified), for which the inhibition is -2.37% (inactive).

Regarding `O=C(c1ccncc1)N1CC[C@@H]2CN(Cc3cccc(Cl)c3)S(=O)(=O)[C@@H]2CC1`, the inhibition is 2.12% (inactive).

On to `C=C1CCC2[C@](C)(CCC[C@]2(C)C(=O)OC)[C@H]1CCc1ccoc1/C=C/C(=O)O` (stereo partly specified), for which the inhibition is 57.1% (active).

For `O=C(c1ccc(N2CCCC2)nn1)N1CCN(c2ccccn2)CC1`, the inhibition is 0.782% (inactive).

For `O=C(CSC1=NC2(CCCCC2)Nc2ccccc21)Nc1cccc(F)c1`, the inhibition was -11.6% (inactive).

On to `C[C@@H]1CC[C@H]2C(CN3CCN(C)CC3)C(=O)O[C@]23[C@H]1CC[C@@]1(C)O[C@@H]31` (stereo partly specified), for which the inhibition was 4.7% (inactive).

As to `CCc1nnc(-c2ccc(=O)n(CC(=O)N3CCN(C(C)C)CC3)c2)o1`, the inhibition is -5.08% (inactive).

`CCC(=O)Nc1nc2cc(NC(=O)c3ccc(OC)cc3)ccc2s1`: the inhibition is 17.4% (inactive).

As to `C[C@@H]1CC[C@H]2C(CN3CCCC(C)(C)C3)C(=O)O[C@]23[C@H]1CC[C@@]1(C)O[C@@H]31` (stereo partly specified), the inhibition was -0.238% (inactive).

In the case of `N#Cc1cccc(S(=O)(=O)c2c[nH]c3ccc(Cl)cc3c2=O)c1`, the inhibition was -5.74% (inactive).

Consider `Cc1nn(-c2cccc(F)c2)c2c1c(C)c(CCC(=O)NCc1ccccn1)c(=O)n2C`, for which the inhibition was 8.09% (inactive).

For the compound `CCN1C(=O)C[C@@H](C(=O)NCc2nc(C)no2)[C@@H]1c1ccccc1C`, the inhibition was 1.87% (inactive).

As to `O=C(COc1cccc2ccc(N3CCC(Cc4ccccc4)CC3)nc12)Nc1cccc(F)c1`, the inhibition is 21.8% (inactive).

In the case of `CCn1nccc1C1CCCN1C(=O)C12CC3CC(CC(C3)C1)C2` (stereo unspecified), the inhibition is -2.13% (inactive).

`CC(NC(=O)c1ncoc1-c1ccc(F)cc1)c1ccccn1` (stereo unspecified): the inhibition was 3.88% (inactive).

With `Cc1ccc(S(=O)(=O)N2C[C@H]3NC(=O)c4ccccc4C(=O)[C@@]3(C)C2)cc1`, the inhibition was -3.74% (inactive).

In the case of `CCCNc1c(NC(=O)C2CC(=O)N(c3ccccc3)C2)c(=O)oc2ccccc12` (stereo unspecified), the inhibition is 21.6% (inactive).

On to `Cc1cc(-c2ccc(S(=O)(=O)Nc3cccc(CN4CCCC4)c3)s2)n[nH]1`, for which the inhibition was -13.6% (inactive).

As for `Cc1ccc(S(=O)(=O)N2CCC3(CC2)OC(C(=O)NCC(C)C)Cn2ccnc23)cc1` (stereo unspecified), the inhibition is -3.62% (inactive).

For the compound `Clc1ccc(CNC2CCN(Cc3ccccc3)C2)cc1Cl` (stereo unspecified), the inhibition was 5.2% (inactive).

`N[C@@H]1C[C@@H](Oc2cccnc2)[C@H](O)[C@H]1N1CCN(c2ccccc2)CC1`: the inhibition is -8.12% (inactive).

In the case of `Cc1nc(NC(=O)c2ccc(F)cc2Cl)sc1-c1ccccc1`, the inhibition was -3.32% (inactive).

As for `O=C1CCCN1Cc1ncn2c1CN(Cc1cccnc1)CCC2`, the inhibition is -1.01% (inactive).

For `COc1ccc(NC(=O)Cn2ncc3cccn3c2=O)cc1`, the inhibition was -2.63% (inactive).

On to `CC(=O)N1CCc2c([nH]c3ccccc23)C1`, for which the inhibition is -0.00325% (inactive).

Regarding `O=C(COC(=O)C1CCN(S(=O)(=O)c2c(Cl)cccc2Cl)CC1)Nc1ccc2c(c1)CCC2`, the inhibition was 0.0518% (inactive).

Take `COc1ccc(/C=C/C(=O)Nc2ccc3c(c2)OCCO3)cc1Br`: the inhibition was -13.2% (inactive).

With `O=C1C(O)=C(c2ccc(O)c(O)c2)C(=O)C(O)=C1c1ccccc1`, the inhibition is 73.3% (active).

For the compound `O=C(Cn1cccc1-c1nnc(C2CC2)o1)NC1CCCCC1`, the inhibition is -15.9% (inactive).

`Cc1ccc(CN2C(=O)C(CC(=O)Nc3ccc(F)cc3)n3c2nc2ccccc23)cc1` (stereo unspecified): the inhibition was -8.71% (inactive).

`COc1ccc(-c2cc(=O)oc3c(C)c(OCc4ccccc4F)ccc23)cc1`: the inhibition was 1.77% (inactive).

In the case of `CS(=O)(=O)c1ccc(C(=O)Nc2ccccc2-c2ccccc2)cc1`, the inhibition was 11.2% (inactive).

In the case of `COc1ccccc1CCN[C@H]1CS(=O)(=O)C[C@@H]1S(=O)(=O)c1ccccc1`, the inhibition was 2.36% (inactive).

Take `COc1c(O)c2c(=O)cc(OC)c3c4c(OC)cc(=O)c5c(O)c(OC)c(CC(C)OC(=O)c6ccccc6)c(c(c1CC(C)OC(=O)Oc1ccc(O)cc1)c23)c54` (stereo unspecified): the inhibition is -24.8% (inactive).

Consider `CCCCCCSc1ncnc2c1sc1nc(-c3ccccc3)c3c(c12)CC(C)(C)OC3`, for which the inhibition was -6.83% (inactive).

Consider `CC(Sc1ncnc2ccccc12)C(=O)NCc1ccc2c(c1)OCO2` (stereo unspecified), for which the inhibition is 12.8% (inactive).

`CC(=O)N1CCC(N2CCC[C@H]2c2nc(-c3ccc(OC4CCCCC4)nc3)no2)CC1`: the inhibition was -18.8% (inactive).

With `COc1ccccc1C(=O)Nc1ccc(N(c2ccccc2)C(C)C)cc1`, the inhibition was 2.72% (inactive).

As for `COCCn1cc2c3c(cccc31)CN(C(=O)c1cnccn1)CC2`, the inhibition was -12.8% (inactive).

For `N#CCCN(C(=O)c1cc2c(s1)-c1ccc(Cl)cc1S(=O)(=O)C2)c1ccccc1`, the inhibition is -4.41% (inactive).

As to `CC1(C)Cc2c(c(-c3ccco3)nc3sc4c(SCCCc5ccccc5)ncnc4c23)CO1`, the inhibition was 33.5% (active).

As to `CCOC(=O)N1CCN(c2nc3c(c(=O)[nH]c(=O)n3C)n2CCSc2ncccn2)CC1`, the inhibition was 13.2% (inactive).

As to `Cc1nnc(OCC(=O)Nc2ccc(OC(F)(F)F)cc2)c2ccccc12`, the inhibition is 35.8% (active).

Turning to `Oc1cccc2nc3c(O)cccc3nc12`, the inhibition is 60.7% (active).

As for `COc1cccc(-c2ocnc2C(=O)NCc2ccc(OC)c(OC)c2)c1`, the inhibition is -12.9% (inactive).

Turning to `CC(=O)c1ccc(C)c(=O)o1`, the inhibition was 9.1% (inactive).

With `CC(C)N1C(=O)Cc2ccccc2C1C(=O)NCc1ccccc1F` (stereo unspecified), the inhibition was 2.54% (inactive).

As for `N#Cc1c(N)nc2c(c1N)CC(C(F)(F)F)O2` (stereo unspecified), the inhibition was -4.36% (inactive).

Turning to `COc1ccccc1Cn1cnc2c([nH]c3cc(OC)c(OC)cc32)c1=O`, the inhibition was 0.0298% (inactive).

On to `C=C1CCC2[C@](C)(CCC[C@]2(C)C(=O)OC)[C@H]1CCc1ccoc1C[N+](C)(C)Cc1ccccc1` (stereo partly specified), for which the inhibition is 22.7% (inactive).

For the origin of these results see PubChem BioAssay AID1645858 (Buhrlage Lab, Dana-Farber Cancer Institute and Novartis …, 2021).
